PubChem BioAssay (NCATS)
Inconclusive results are not listed. Entries that show only a call come without a potency. Activity calls are given as the source filed them. Calls follow the shape of the dose curve; as a rule, active = well fitted cell-killing curve with a large enough effect; inconclusive = small, poorly fitted or top-dose-only effect, or effect the other way; inactive = no such curve, though single readings can be large or run the other way.

experiment: Quantitative highthroughput screen to assess conditional lethalithy of SEM cells grown in Human Plasma-Like Medium with dialyzed fetal bovine serum (HPLM+ds) (AID 1963882); conditions: SEM B-ALL cells in HPLM+ds, CellTiter-Glo viability, 48 h; series mostly up to 45.8 µM
Procedure, shortened: (§1)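 Each medium arm—HPLM with 10% dialyzed FBS, or RPMI1640 with 5 mM glucose and 10% untreated or dialyzed FBS—was screened against an 11-point, 3-fold compound titration for 48 h at 37 °C, with CellTiter-Glo luminescence as endpoint.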
Also: nearly all actives have a fitted effect of over 35% in size.
Potency is read from the fitted curve at half-maximal effect.

SMILES | Potency
CC(N[C@H]1C[C@H]1c1ccccc1)c1ccc2c(c1)OCCO2 (stereo not given in full) | inactive
C[C@]12CC[C@H](O)CC1=CC[C@H]1[C@H]3CCC(=O)[C@@]3(C)CC[C@@H]12 | inactive
C[C@]12CC[C@H]3[C@@H](CCC4=CC(=O)CC[C@@]43C)[C@H]1CC[C@H]2OC(=O)CCC1CCCC1 | inactive
CC[C@H]1C=CC=CC[C@@H](C)[C@H](O)[C@@](C)(O)C(=O)[C@@H](C)[C@H](O)[C@@H](C)C(=O)[C@@H](C)[C@H](O)[C@@H](C)C=CC(=O)O[C@@H]2[C@@H](C)[C@H](CC1)O[C@]1(CC[C@H](C)[C@H](C[C@@H](C)O)O1)[C@H]2C | 5.9 µM (active)
C[C@@H]1[C@H](O)[C@@H](C)C=CC=CCCC=CC=CC=CC=C[C@H](O[C@H]2O[C@@H](C)[C@H](O)[C@@H](N)[C@@H]2O)CC2O[C@](O)(C[C@@H](O)[C@H](O)CC[C@@H](O)C[C@@H](O)C[C@@H](O)CC(=O)O[C@H]1C)C[C@H](O)[C@H]2C(=O)O | inactive

experiment: Quantitative highthroughput screen to assess conditional lethalithy of SEM cells grown in RPMI1640 with unreated serum (RPMI+s) (AID 1963883); conditions: SEM B-ALL cells, CellTiter-Glo viability, 48 h; series mostly up to 45.8 µM
Procedure, shortened: as §1

SMILES | Potency
CC(N[C@H]1C[C@H]1c1ccccc1)c1ccc2c(c1)OCCO2 (stereo not given in full) | inactive
COC1(CS(=O)c2ccccc2)CCN(CCc2c[nH]c3ccc(F)cc23)CC1 (stereo not given) | inactive
CCOC(=O)c1cncn1[C@H](C)c1ccccc1 | inactive
CC(C)[C@]12O[C@@H]1[C@@H]1O[C@]13[C@]1(O[C@H]1C[C@@H]1C4=C(CC[C@@]13C)C(=O)OC4)[C@H]2O | 0.0012 µM (active)
C[C@@H]1[C@H](O)[C@@H](C)C=CC=CCCC=CC=CC=CC=C[C@H](O[C@H]2O[C@@H](C)[C@H](O)[C@@H](N)[C@@H]2O)CC2O[C@](O)(C[C@@H](O)[C@H](O)CC[C@@H](O)C[C@@H](O)C[C@@H](O)CC(=O)O[C@H]1C)C[C@H](O)[C@H]2C(=O)O | inactive
C[C@]12CC[C@H]3[C@@H](CCC4=CC(=O)CC[C@@]43C)[C@H]1CC[C@H]2O | inactive
CCOC(=O)c1c(C(C#N)=CN)c2ccc(Cl)c(Cl)c2n1C | 18.7 µM (active)
COc1ccc(CC2NCCc3cc(OC)c(OC)cc32)cc1OC (stereo not given) | 14.8 µM (active)

experiment: Quantitative highthroughput screen to assess conditional lethalithy of SEM cells grown in RPMI1640 with dialyzed fetal bovine serum (RPMI+ds) (AID 1963884); conditions: SEM B-ALL cells, RPMI+dialyzed FBS, CellTiter-Glo viability, 48 h; series mostly up to 45.8 µM
Procedure, shortened: as §1

SMILES | Potency
CO[C@H]1CCC(O[C@H]2C[C@H]([C@]3(C)CC[C@]4(C[C@H](O)[C@@H](C)[C@@H]([C@@H](C)C=C(C)C(=O)[C@H](C)C[C@H](C)C(=O)O)O4)O3)O[C@]3(O[C@@H]([C@H]4O[C@@](O)(CO)[C@H](C)C[C@H]4C)C[C@H]3C)[C@H]2C)O[C@H]1C (stereo not given in full) | 1.32 µM (active)
CC(C)(O)C=CC(=O)[C@](C)(O)[C@H]1[C@H](O)C[C@]2(C)[C@@H]3CC=C4[C@@H](C=C(O)C(=O)C4(C)C)[C@]3(C)C(=O)C[C@@]12C | 0.0662 µM (active)
COC1(CS(=O)c2ccccc2)CCN(CCc2c[nH]c3ccc(F)cc23)CC1 (stereo not given) | inactive
C[C@H]([C@H](O)CCC(C)(C)O)[C@H]1CC[C@@]2(O)C3=CC(=O)[C@@H]4C[C@@H](O)[C@@H](O)C[C@]4(C)[C@@H]3CC[C@]12C | inactive
CCOC(=O)c1cncn1[C@H](C)c1ccccc1 | inactive
COc1cccc2c1[C@]13CCN(CC4CC4)[C@H](C2)[C@]1(OC)CCC(=O)C3 | inactive
CC(C)(C)[C@]1(O)C[C@@H]2OC(=O)C[C@@]23C(=O)O[C@@H]2OC(=O)[C@H](O)C213 (stereo not given in full) | inactive
